Screening results: PubChem BioAssay, National Center for Advancing Translational Sciences (NCATS)
Shown are actives, neighbours in structure and some others; about 3% of the full set was active somewhere.
pS6 MEF inh – Acumen qHTS Assay for Inhibitors of the mTORC1 Signaling Pathway in MEF (Tsc2-/-, p53-/-) Cells: Sytravon. Tsc2-/- p53-/- MEF, phospho-rpS6 immunofluorescence/PI, 24 h. Potency, µM (doses to about 38.3 µM), without a hit: top-dose activity change, negative = inhibition, usual class: inhibitors. actives 0.78% (n = 44,000). AID 493208, 2011;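 further: potency means the concentration at half of the fitted maximal effect; plate controls were DMSO for no effect and rapamycin for full effect; nearly all actives have a fitted effect of over 50% in size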
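Readout is phospho-S6 Alexa 488 signal normalized to PI per well, reported as % active cells with thresholds set from rapamycin (7.5 nM) and DMSO controls. Cells: Tsc2-/-, p53-/- MEFs, 24 hrs compound at 37 C; PI cell number serves as viability.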
PMP22 txn prim – Cell-based coincidence reporter assay to measure PMP22 gene transcription in S16 Pmp22-F2sN cells - Primary screen; S16 Pmp22-F2sN Schwann cells, FLuc/NLuc coincidence luminescence, 24 h; Potency, µM (titrated, usually from 57.5 µM), for the others: top-dose activity change, negative = inhibition, hits mostly inhibitors; actives 2% (n = 43,000); AID 1508649, 2021; active means clear falling dose curves in both reporters; inconclusive means both reporters move, but less clearly or upward; inactive means either reporter flat; the % is the NLuc reporter signal; further: potency means the concentration at half of the fitted maximal effect; on the % scale 0 is the no-effect control and ±100 the full control effect
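Reporter cells (S16 Pmp22-F2sN, 500–1,000 per well) exposed to compounds for 24 h, 37C, 5% CO2; lysis with FLuc read after 10 min, then Stop&Glo and NLuc read after 10 min.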
OvCa metastasis – Primary qHTS assay for Inhibitors of ovarian cancer metastasis using an organotypic tumor microenvironment (TME) model | SKOV3ip1-GFP adhesion/invasion on 3D omental model, fluorescence | Potency, µM (doses to about 45.8 µM), inactives show at the highest dose activity change, negative = inhibition, usual class: inhibitors | actives 0.1% (n = 46,000) | AID 1963576, 2024;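 further: potency means the concentration at half of the fitted maximal effect; plate controls were DMSO wells for no effect and tomatine positive control wells for full effect; nearly all actives have a fitted effect of over 65% in size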
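Adhesion/invasion was scored as fixed GFP-labeled SKOV3ip1 cell counts (488/509 nm), normalized to DMSO and tomatine controls. Cancer cells in serum-free medium, with four compound doses (0.36-46 umol/L), sat 2 hr at RT then 16 hr at 37 C on a 48 hr fibroblast/mesothelial/ECM culture.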
p53null 32C kill – qHTS Screen for Compounds that Selectively Target Cancer Cells with p53 Mutations: Cytotoxicity of p53 Null Cells at the Permissive Temperature. Potency, µM (doses to about 46.1 µM), inactives show at the top dose activity change, negative = cytotoxicity, actives largely listed as cytotoxic. H1299-neo p53 null cells, ATP luminescence, 24 h, 32C. AID 903, 2007. actives 0.62% (n = 55,000);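 further: potency means the concentration at half of the fitted maximal effect; 0% = DMSO only and -100% = full killing by 100 µM tamoxifen; nearly all actives have a fitted effect of over 55% in size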
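ATP-content luminescence in p53-null H1299-neo cells after 24 h compound exposure (up to 46 uM) at 32C permissive temperature; 0% and 100% killing set by DMSO and 100 uM tamoxifen; Hill-equation AC50.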
S16 F2sN tox – Cell viability qHTS assay in S16 Pmp22-F2sN cells; S16 Pmp22-F2sN Schwann cells (luciferase reporters placed in the Pmp22 gene) viability, CellTiter-Glo, 24 h; Potency, µM (titrated, usually from 57.5 µM), inactives show top-dose activity change, negative = cytotoxicity, actives largely listed as cytotoxic; actives 0.48% (n = 43,000); AID 1508642, 2021; further: potency means the concentration at half of the fitted maximal effect; on the % scale 0 is the no-effect control and ±100 the full control effect; nearly all actives have a fitted effect of over 65% in size
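CellTiter-Glo counter-screen, qHTS, 1536-well. Cells: S16(c9) Pmp22-F2sN, 500-1,000/well in DMEM + 10% FBS. Cpd 23 nL pin transfer, 24 h, 37C/5% CO2. Read: luminescence, CCD imager.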
p53null 39C kill – qHTS Screen for Compounds that Selectively Target Cancer Cells with p53 Mutations: Cytotoxicity of p53 Null Cells at the Nonpermissive Temperature. actives 0.97% (n = 55,000). H1299 p53-null (neo) cells, 39C, ATPlite viability, 24 h. Potency, µM (top dose mostly 46.1 µM), without a hit: at the top dose activity, negative = cell killing, most hits filed as cytotoxic. AID 904, 2007;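 further: potency means the concentration at half of the fitted maximal effect; 0% = DMSO only and -100% = full killing by 100 µM tamoxifen; nearly all actives have a fitted effect of over 50% in size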
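Luminescent ATP signal reported cell survival after H1299 lines (neo, p53 null; or p53 A138V) received up to 46 uM compound and 24 hr incubation at 39C.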
NLuc sat counter – Biochemical NLuc saturation counterscreen for small molecule modulators of PMP22 gene expression - Nano-Glo assay; shares compounds with PMP22 txn prim; Secreted NLuc enzyme (filtered S16 cell medium), Nano-Glo luminescence; Potency, µM (highest dose often 57.5 µM), inactives show at the top dose activity change, negative = inhibition, actives largely listed as inhibitors; actives 4% (n = 690); AID 1508638, 2021; further: potency means the concentration at half of the fitted maximal effect; on the % scale 0 is the no-effect control and ±100 the full control effect
NLuc Km ctr – Biochemical coelenterazine-based NLuc counterscreen for small molecule modulators of PMP22 gene expression - Km assay; shares compounds with PMP22 txn prim; actives 5% (n = 690); secreted NLuc enzyme, coelenterazine luminescence, Km conditions; Potency, µM (doses to about 57.5 µM), for the others: at the top dose activity change, negative = inhibition, usual class: inhibitors; further: potency means the concentration at half of the fitted maximal effect; on the % scale 0 is the no-effect control and ±100 the full control effect
FLuc ctr PMP22 – Biochemical FLuc counterscreen for small molecule modulators of PMP22 gene expression; shares compounds with PMP22 txn prim; purified P. pyralis FLuc, luminescence, 10 min; Potency, µM (highest dose often 57.5 µM), inactives show at the highest dose activity, negative = inhibition, most hits filed as inhibitors; 690 tested, under 10 active; AID 1508640, 2021; further: % of control where 0% means no effect
Target sequence (P08659 whole entry, looked up): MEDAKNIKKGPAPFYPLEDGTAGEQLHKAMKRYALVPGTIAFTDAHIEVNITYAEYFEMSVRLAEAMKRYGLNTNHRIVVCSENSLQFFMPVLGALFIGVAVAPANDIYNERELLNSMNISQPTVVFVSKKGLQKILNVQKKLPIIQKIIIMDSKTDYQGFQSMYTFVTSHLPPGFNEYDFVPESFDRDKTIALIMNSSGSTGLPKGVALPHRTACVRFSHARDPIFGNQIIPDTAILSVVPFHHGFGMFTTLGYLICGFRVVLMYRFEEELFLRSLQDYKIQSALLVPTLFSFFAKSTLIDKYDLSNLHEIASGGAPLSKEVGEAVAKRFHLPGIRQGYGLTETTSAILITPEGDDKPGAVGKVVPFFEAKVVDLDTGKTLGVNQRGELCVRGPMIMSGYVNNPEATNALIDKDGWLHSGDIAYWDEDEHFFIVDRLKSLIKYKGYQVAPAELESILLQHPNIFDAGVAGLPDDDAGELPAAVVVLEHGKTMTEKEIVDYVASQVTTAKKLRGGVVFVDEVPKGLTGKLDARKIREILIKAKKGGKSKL
S16 F2sN tox cnf – Cell viability qHTS assay in S16 Pmp22-F2sN cells - Confirmatory screen | shares compounds with PMP22 txn prim | S16 Schwann cells viability, CellTiter-Glo ATP luminescence, 24 h | Potency, µM (series often up to 57.5 µM), without a hit: at the top dose activity change, negative = viability loss, usual class: cytotoxic | actives 7% (n = 690); further: potency means the concentration at half of the fitted maximal effect; on the % scale 0 is the no-effect control and ±100 the full control effect
PMP22 txn conf – Cell-based coincidence reporter assay to measure PMP22 gene transcription in S16 Pmp22-F2sN cells - Confirmatory screen; shares compounds with PMP22 txn prim; S16 Schwann cells Pmp22-F2sN, dual luciferase, 24 h; Potency, µM (titrated, usually from 57.5 µM), inactives show at the highest dose activity change, negative = inhibition, actives largely listed as inhibitors; actives 22% (n = 690); active means clear falling dose curves in both reporters; inconclusive means both reporters move, but less clearly or upward; inactive means either reporter flat; the % is the FLuc reporter signal; further: potency means the concentration at half of the fitted maximal effect
PMP22 HiBiT cnf – Cell-based HiBiT reporter assay to measure PMP22 protein expression in S16 Pmp22-HiBiT cells - Confirmatory screen; shares compounds with PMP22 txn prim; S16 Schwann cells Pmp22-HiBiT, luminescence, 48 h; Potency, µM (doses to about 27.9 µM), for inactives: at the highest dose activity change, negative = inhibition, actives largely listed as inhibitors; 95 tested, under 10 active; AID 1508647, 2021
Target sequence (P25094 whole entry, looked up): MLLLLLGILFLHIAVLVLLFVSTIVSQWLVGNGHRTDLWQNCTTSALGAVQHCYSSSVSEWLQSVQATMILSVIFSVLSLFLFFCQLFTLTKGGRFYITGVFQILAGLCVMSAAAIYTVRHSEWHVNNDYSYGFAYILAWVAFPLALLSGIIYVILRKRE
Numbers without * were called inactive; i = inactive; ? = inconclusive; · = no result given. Unless noted, the call rests on the fitted dose curve; in most records, active means well fitted curve in the direction sought with a large enough effect; inconclusive means small, poorly fitted or top-dose-only effect, or another doubt; inactive means no such curve, though single readings can be large; an effect the other way counts as inactive or inconclusive.

SMILES	pS6 MEF inh	PMP22 txn prim	OvCa metastasis	p53null 32C kill	S16 F2sN tox	p53null 39C kill	NLuc sat counter	NLuc Km ctr	FLuc ctr PMP22	S16 F2sN tox cnf	PMP22 txn conf	others
O=C1C(c2c(O)[nH]c3ccccc23)=Nc2ccccc21	·	·	-11.6%	·	·	·	·	·	·	·	·
Cc1c2oc3c(C)ccc(C(=O)NC4C(=O)NC(C(C)C)C(=O)N5CCCC5C(=O)N(C)CC(=O)N(C)C(C(C)C)C(=O)OC4C)c3nc-2c(C(=O)NC2C(=O)NC(C(C)C)C(=O)N3CCCC3C(=O)N(C)CC(=O)N(C)C(C(C)C)C(=O)OC2C)c(N)c1=O (stereo not given)	·	·	-13.2%	·	·	·	·	·	·	·	·
CCOc1ccc(-c2nc(CSCC(=O)NCCc3ccccc3)c(C)o2)cc1	3.2%	?	-4.3%	0.8%	-28.8%	36.7%	?	?	19.3µM*	-23.6%	-89.8%
CC1(C)CCC(CN2CCN(c3ccc(C(=O)NS(=O)(=O)c4ccc(NCC5CCOCC5)c([N+](=O)[O-])c4)c(Oc4cnc5[nH]ccc5c4)c3)CC2)=C(c2ccc(Cl)cc2)C1	·	·	22.1%	·	·	·	·	·	·	·	·
CN(C)c1ccc(CNC(=O)CCCn2ccc3cc(S(=O)(=O)N4CCCC4)ccc32)cc1	-9.3%	?	-6.1%	-2.6%	?	2.6%	·	·	·	·	·
CCOC(=O)c1cccc(NC(=O)c2cc3cc4ccc(C)cc4nc3s2)c1	-2.0%	11.3µM*	i	-1.4%	12.9%	-17.1%	-4.9%	0.2%	-17.0%	?	19.3µM*
Cc1ccccc1CNC(=O)C(=O)NCC(c1cccs1)S(=O)(=O)c1ccc(Cl)cc1 (stereo not given)	1.6%	15µM*	8.5%	2.6%	0.1%	3.6%	-13.8%	-16.7%	4.3%	10.0%	-23.8%
CC1CCc2c(cc(-c3ccccc3)n2-c2ccc(C(=O)NC(C)C)cc2)C1 (stereo not given)	-14.2%	13.4µM*	?	49.7%	13.4%	-22.6%	-13.0%	-3.8%	-15.5%	6.5%	?
Cc1cccc(N2CCN(C(=O)c3ccc(CS(=O)c4cccc(Cl)c4)o3)CC2)c1C (stereo not given)	7.36µM*	9.58µM*	i	-21.2%	?	?	-18.5%	?	-2.5%	-14.7%	?
CCc1ccc(S(=O)(=O)c2cn(Cc3ccccc3F)c3cc(OC)c(OC)cc3c2=O)cc1	-8.3%	14.2µM*	10.9%	9.1%	-18.3%	-11.5%	-18.5%	4.3%	7.5%	8.5%	-43.5%
Nc1nc(NCCNc2ncc(-n3ccnc3)c(-c3ccc(Cl)cc3Cl)n2)ccc1[N+](=O)[O-]	·	·	-7.1%	·	·	·	·	·	·	·	·
CC(C)=CCCC(C)=CCCC(C)=CCSc1ccccc1C(=O)O	·	·	-15.4%	·	·	·	·	·	·	·	·
CCOc1ccc(C(=O)c2cnc3ccc(Cl)cc3c2S(=O)(=O)c2ccc(C)cc2)cc1	-2.9%	14.1µM*	7.2%	9.9%	-22.7%	8.4%	-16.7%	5.3%	-0.3%	15.4%	19.3µM*	PMP22 HiBiT cnf=31.2%
CCOCCCNC(=O)c1ccc(-n2c(-c3ccccc3)cc3c2CCC(C)C3)cc1 (stereo not given)	?	17.9µM*	-1.6%	-14.1%	-2.9%	?	-7.3%	0.2%	-7.8%	3.5%	?	PMP22 HiBiT cnf=4.6%
CCOc1ccc(CCNC(=O)CCCn2nc(C)c3sc4ccccc4c3c2=O)cc1OCC	0.3%	?	i	?	4.9%	-23.1%	·	·	·	·	·
COc1ccc(S(=O)(=O)Nc2cccnc2Nc2ccc(O)cc2)cc1	·	·	5.9%	·	·	·	·	·	·	·	·
CCC(C(=O)NCCc1ccc(OC)c(OC)c1OC)n1nc(C)c2sc3ccccc3c2c1=O (stereo not given)	1.1%	?	0.0%	-10.5%	?	1.5%	·	·	·	·	·
O=C(CC12CC3CC(CC(C3)C1)C2)Nc1cccc2nc(NCCNCCO)ccc12	·	·	16.5%	·	·	·	·	·	·	·	·
